LmPK inh – qHTS Assay for Inhibitors of Leishmania Mexicana Pyruvate Kinase (LmPK) | purified LmPK, Kinase-Glo ATP luminescence, 1 h | AID 1721, 2009 | 290,000 tested, 0.37% active | Q27686 | Potency, µM (doses to about 57.5 µM), inactives show top-dose activity change, negative = inhibition, hits mostly inhibitors
Target sequence (Q27686 whole entry, looked up): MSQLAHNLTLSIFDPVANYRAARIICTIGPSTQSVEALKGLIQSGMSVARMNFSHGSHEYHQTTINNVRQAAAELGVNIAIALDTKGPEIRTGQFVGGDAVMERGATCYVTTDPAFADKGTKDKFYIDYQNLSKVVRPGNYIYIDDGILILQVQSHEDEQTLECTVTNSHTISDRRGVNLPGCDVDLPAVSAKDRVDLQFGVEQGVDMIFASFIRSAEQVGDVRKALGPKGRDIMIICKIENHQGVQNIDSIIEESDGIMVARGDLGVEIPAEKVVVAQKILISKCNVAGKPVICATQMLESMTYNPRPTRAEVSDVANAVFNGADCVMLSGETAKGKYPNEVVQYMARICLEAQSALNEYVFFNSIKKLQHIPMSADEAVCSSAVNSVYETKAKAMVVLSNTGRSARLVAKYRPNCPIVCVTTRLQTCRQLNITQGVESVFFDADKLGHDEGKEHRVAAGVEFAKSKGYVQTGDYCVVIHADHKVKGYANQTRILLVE
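0.1 nM LmPK, 0.5 mM PEP, 0.1 mM ADP; 50 mM imidazole pH 7.2, 7 mM MgCl2, 50 mM KCl; 1 h RT. Kinase-Glo luminescence readout, normalized to no-enzyme (full inhibition) and uninhibited wells.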
RE007 growth inh – qHTS Assay for Inhibitors of the HIV-1 protein Vpr; AID 651644, 2012; 360,000 tested, 0.21% active; S. pombe RE007 Vpr strain, BacTiter-Glo ATP luminescence, 24 h; Potency, µM (titrated, usually from 92.2 µM), without a hit: at the top dose activity change, negative = less growth, hits mostly inhibitors; active = well fitted falling curve with a large enough effect; inconclusive = small, poorly fitted or top-dose-only effect; inactive = no such curve, though single readings can be large or run the other way; also: nearly all actives have a fitted effect of over 50% in size
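Fission yeast RE007 carrying one integrated HIV-1 vpr copy, seeded at OD 0.01 in PMG+AL medium with 23 nL pinned compound. Grown 24 h at 30 degrees; viability read by BacTiter-Glo luminescence after 5 min.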
Sm TGR inh – qHTS Assay for the Inhibitors of Schistosoma Mansoni Peroxiredoxins | Schistosoma mansoni thioredoxin glutathione reductase (TGR), Q962Y6 | purified TGR, DTNB reduction, TNB absorbance 405 nm | Potency, µM (doses to about 114 µM), without a hit: top-dose activity change, negative = inhibition, most hits filed as inhibitors | 360,000 tested, 3% active; also: nearly all actives have a fitted effect of over 60% in size
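First, TGR (20 nM dispensed) and NADPH were mixed with compound. Second, a 15 min room-temperature incubation followed. Third, further NADPH and then DTNB were added to start the reaction. Finally, TNB absorbance was monitored kinetically.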
AMA1-RON2 inh – qHTS for Inhibitors of AMA1-RON; Towards Development of Antimalarial Drug Lead: Primary Screen; AID 720542, 2013; Plasmodium falciparum AMA1 (3D7) - RON2 peptide interaction; AlphaScreen AMA1-biotinylated RON2 peptide binding; 360,000 tested, 0.2% active; Potency, µM (top dose mostly 58.2 µM), without a hit: at the top dose activity change, negative = inhibition, usual class: inhibitors;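 also: 0% = vehicle wells and -100% = peptide control; nearly all actives have a fitted effect of over 45% in size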
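AMA1 (3D7) with his tag at 25 nM final met compounds first, then biotinylated RON2 peptide at 25 nM; detection used donor plus acceptor beads, 10 µg/mL apiece, read by AlphaScreen after 30 min at room temperature.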
TbPYK inhibitor – qHTS of Trypanosoma Brucei Inhibitors | pyruvate kinase (Trypanosoma brucei), Q57TT1 | TbPYK enzyme, Kinase-Glo Plus ATP luminescence, 45 min | Potency, µM (highest dose often 76.8 µM), for inactives: at the highest dose activity, negative = inhibition, actives largely listed as inhibitors | 410,000 tested, 0.12% active; also: nearly all actives have a fitted effect of over 50% in size
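Glycolytic pyruvate kinase of T. brucei was incubated with substrate, test compound and 130 uM ADP for 45 minutes at room temperature. Luminescent Kinase-Glo Plus signal was measured after 10 minutes.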
* = called active by the depositor; ? = inconclusive; . = no result shown; [ ] = remark or other dose. Sampled rows, rich in hits. Any-hit rate of the full collection: about 3.2%. Unless noted, calls follow the shape of the dose curve; as a rule, active = well fitted curve in the direction sought with a large enough effect; inconclusive = small, poorly fitted or top-dose-only effect, or another doubt; inactive = no such curve, though single readings can be large; an effect the other way counts as inactive or inconclusive. Unless noted, % is scaled to controls: 0 for no effect and ±100 for the full control effect; potency is read from the fitted curve at half-maximal effect.

SMILES	LmPK inh	RE007 growth inh	Sm TGR inh	AMA1-RON2 inh	TbPYK inhibitor
O=C(NCC1CCCO1)c1ccc(CS(=O)(=O)c2c(Cl)cccc2Cl)o1 (centres undefined)	-2.2%	6.1%	-3.7%	-4.3%	-3.6%
O=C(COC(=O)c1nc(Cl)c(Cl)c(Cl)c1Cl)NCc1ccccc1	.	-5.1%	3.98µM*	0.0%	-5.2%
Cc1ccc(C)n1-c1ccc(C(=O)O)cc1	14.8%	.	17.8µM*	.	.
Cc1ccc(-c2ccc(CCC(=O)O)n2Cc2ccco2)cc1	0.5%	7.1%	35.5µM*	-13.3%	-7.5%
Oc1c(CN2CCCC(C(F)(F)F)C2)cc(Cl)c2ccccc12 (centres undefined)	-0.9%	?	2µM*	-1.9%	0.9%
COc1cccc(CNC(=O)c2ccc(CSc3nc4ccncc4n3Cc3cccc(C)c3)cc2)c1	.	.	5.1%	.	-7.7%
Cn1nnnc1SCC1=C(C(=O)O)N2C(=O)[C@@H](NC(=O)[C@H](O)c3ccccc3)[C@H]2SC1	24.6%	-13.5%	-15.6%	32.4%	0.5%
COc1ccc2c(c1)sc1nc(-c3ccccc3)cn12	12.6µM*	?	-17.2%	-13.8%	?
CCCCn1c(-c2csc(CCC)c2)n[nH]c1=S	22.4µM*	5.9%	6.5%	111.0%	?
Cc1[nH]c2ccc(-c3n[nH]c(=S)n3Cc3ccccc3)cc2c1C	-26.2%	-3.9%	4.6%	28.0%	?
CCC1c2ccc(C)n2CCN1C(=O)Nc1ccccc1C(=O)OC (centres undefined)	7.1%	3.8%	-31.7%	24.1%	-10.8%
Cc1c2cnn(CC(=O)N3CCN(c4ccc(F)cc4)CC3)c(=O)c2c(C)n1Cc1ccccc1F	.	.	2.7%	.	-15.2%
Nc1c(C(=O)NCc2ccco2)c2nc3ccccc3nc2n1CCc1ccccc1F	2.9%	-0.4%	25.1µM*	38.0%	-9.5%
C#Cc1ccc([C@H]2C=C(C(=O)N3CCN(Cc4ccccc4)CC3)O[C@@H](OCc3ccc(CO)cc3)C2)cc1	3.7%	-28.0%	44.7µM*	-5.9%	-6.1%
Cc1noc(C)c1C(=O)N1CCC2(CCN(C(=O)NC(C)C)CC2)CC1	.	.	.	.	-0.5%
COc1ccc(C2C(=O)N(C3CCCCCC3)CC(=O)N2Cc2ccc(C)cc2)cc1 (centres undefined)	.	.	16.2%	.	-3.7%
O=C1NC(=O)N(c2ccc(Cl)cc2)C(=O)/C1=C/c1coc2ccc(O)cc2c1=O	-11.0%	-9.4%	1µM*	-15.8%	?
Cc1ccc(-n2c(O)c(/C=N/c3ncn[nH]3)c3ccccc3c2=O)cc1	-5.3%	10.6%	-15.0%	26.3%	-9.7%
Cc1c(Cl)cccc1NC(=O)NCc1ccccn1	-0.2%	10.7%	39.8µM*	21.2%	-4.9%
c1ccc2c(c1)nc1n2C2(N3CCOCC3)CCCC2C1N1CCOCC1 (centres undefined)	-3.8%	7.0%	31.6µM*	-2.7%	-2.4%
CCN1CCCc2cc(CN(CCN3CCOCC3)C(=S)Nc3cccc(Cl)c3)ccc21	-4.6%	-24.1%	-0.2%	3.55µM*	-15.8%
CCC1Oc2ccc(C)cc2N(CC(=O)NCc2ccc(OC)cc2)C1=O (centres undefined)	.	.	-1.6%	.	-3.2%
COCC(=O)Nc1ccccc1-c1ccccc1	0.7%	-12.8%	6.4%	-4.7%	1.0%
COc1ccc2c(=O)c(C)c(-c3ccccc3)oc2c1CN(C)C	.	.	.	.	9.8%
CC(=O)c1ccccc1OCCCN1CCCCC1	0.4%	-19.3%	31.6µM*	-28.2%	3.7%
SMILES	LmPK inh	RE007 growth inh	Sm TGR inh	AMA1-RON2 inh	TbPYK inhibitor
Cc1ccc(S(=O)(=O)N(C(=O)c2ccncc2)c2ccc(OC(=O)c3ccncc3)c3ccccc23)cc1	-0.8%	-11.4%	20µM*	?	-20.5%
Cc1ccc(/C=C2\SC(=S)N(c3c(C)n(C)n(-c4ccccc4)c3=O)C2=O)cc1	2.8%	18.8%	-12.2%	-4.2%	2.6%
CCOc1ccc(CNCc2c(C(=O)O)c(C)n(Cc3ccc(F)cc3Cl)c2C)cc1	.	.	-14.0%	.	-3.5%
COc1ccc(C(C[N+](=O)[O-])c2c(-c3ccccc3)cc3ccccn23)cc1 (centres undefined)	-2.4%	?	-30.2%	-3.8%	1.8%
Nc1c(C(=O)NCc2ccco2)sc2nc3c(cc12)C(=O)CCC3	-7.0%	3.3%	8.91µM*	-7.3%	-5.1%
O=C(C1=NN[C@@H]2C(=O)N(c3cccc(F)c3)C(=O)[C@H]12)c1ccc2ccccc2n1	1.3%	-20.1%	?	29.7%	3.2%
CC(C)CS(=O)(=O)c1oc(-c2ccc(F)cc2)nc1S(=O)(=O)c1ccccc1	.	.	1.12µM*	.	-2.0%
Cc1ccc(/C=C2\SC(=S)N(/N=C/c3cc([N+](=O)[O-])ccc3O)C2=O)o1	-7.7%	?	8.91µM*	11.1%	?
CCCN1CCC(=O)N([C@H](CSc2ccc(OC)cc2)c2ccccc2)CC1	-2.4%	-3.2%	22.4µM*	-2.6%	-2.4%
O=C(Nc1ccccc1)c1ccccc1NC(=O)C1CCCCC1	2.5%	5.0%	3.6%	-8.5%	-3.6%
CCC(C)S(=O)(=O)c1oc(-c2cccs2)nc1S(=O)(=O)c1ccccc1 (centres undefined)	.	.	0.708µM*	.	1.2%
COc1ccc(Cl)cc1NC(=O)Cn1cc2c(n1)CCC(C)C2 (centres undefined)	.	.	1.2%	.	-7.0%
CC1Sc2ccc(S(=O)(=O)CCC(=O)N(C)Cc3ccco3)cc2NC1=O (centres undefined)	3.0%	-3.1%	?	-0.9%	-8.7%
C=C1N(C)c2cc([N+](=O)[O-])c(N)cc2C1(C)C	-7.5%	-27.5%	20µM*	?	-14.5%
COc1ccc(-n2cccc2/C=C/[N+](=O)[O-])cc1	1.5%	?	25.1µM*	-14.2%	1.4%
CCN(CC)C(=O)c1sc2c(c1C)c(=O)n(-c1ccc(C)c(C)c1)c(=O)n2CC(=O)Nc1ccc(F)cc1	.	.	-14.6%	.	-1.6%
OCCN1CCN(C(c2cccs2)c2ccc3cccnc3c2O)CC1 (centres undefined)	-2.9%	.	0.316µM*	.	.
COc1cc(OC)c(OC)cc1CN1CCc2nc(Nc3ccc4c(c3)OCCO4)ncc2C1	.	.	?	.	-4.5%
Oc1cc2c(cc1O)[C@H]1c3ccccc3CN[C@@H]1CC2	4.47µM*	.	8.91µM*	.	.
CCOC(=O)CSC1=NC(=O)/C(=C\c2ccc(Cl)cc2)S1	-9.9%	?	3.55µM*	-17.9%	-0.5%
CN1CCC(=O)N([C@H](CSc2ccccc2)c2ccccc2)CC1	-7.2%	0.7%	?	9.7%	3.1%
